The list is not random: actives were taken first. Their share in the collection is about 3%.
DRD3 antagonist = blocks the human D3 dopamine receptor. P35462. D3R cells, DiscoveRx beta-arrestin luminescence, antagonist mode; hits give low values. max response, negative = inhibition, %. actives 2.5% (n = 360,000). AID 652054; in the data active means max response below about -50%; inconclusive means no clear call, values can overlap the other calls; further: on the % scale 0 is the no-effect control and ±100 the full control effect
Target sequence (P35462 whole entry, looked up): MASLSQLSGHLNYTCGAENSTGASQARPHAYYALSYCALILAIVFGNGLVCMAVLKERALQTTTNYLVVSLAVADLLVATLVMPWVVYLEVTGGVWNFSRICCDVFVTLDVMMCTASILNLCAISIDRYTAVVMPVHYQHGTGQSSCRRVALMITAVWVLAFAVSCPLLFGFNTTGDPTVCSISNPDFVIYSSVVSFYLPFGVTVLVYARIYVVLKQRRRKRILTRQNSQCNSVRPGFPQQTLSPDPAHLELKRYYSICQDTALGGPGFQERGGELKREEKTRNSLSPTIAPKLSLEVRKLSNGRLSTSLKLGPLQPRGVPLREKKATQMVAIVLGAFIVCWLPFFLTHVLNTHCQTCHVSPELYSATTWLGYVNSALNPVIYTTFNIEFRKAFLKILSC
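Cells expressing the human receptor were seeded at 1500 cells/well, incubated overnight at 37 degrees C in 5% CO2, then exposed to library compounds with dopamine controls for 90 minutes at 37 degrees C before luminescent detection.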
Nrf2 activator = activates Nrf2 signaling | AREc32 ARE-luciferase reporter (MCF7-derived line), luminescence, 24 h | actives 0.31% (n = 410,000) | Potency, µM (series often up to 46.1 µM), without a hit: at the top dose activation, usual class: activators; further: potency means the concentration at half of the fitted maximal effect; % of control where 0% means no effect; nearly all actives have a fitted effect of over 65% in size
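Luciferase luminescence (Steady-Glo, 30 min at room temperature) served as the read-out of ARE activation in AREc32 cells treated with compounds for 24 hr at 37 deg C.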
Glioma ERSR ind = ER stress response induction in glioma | U87-MG GRP78 promoter luciferase reporter, 16 h | Potency, µM, for the others: at the top dose activation, most hits filed as activators | actives 0.02% (n = 420,000); further: potency means the concentration at half of the fitted maximal effect; series mostly up to about 76 µM; % of control where 0% means no effect; nearly all actives have a fitted effect of over 35% in size
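ERSR induction read as luciferase luminescence (Bright-Glo, 10 min at room temperature) in stably transfected human U87-MG glioma cells exposed to compounds for 16 h, using GRP78 as sensor.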
DRD3 agonist = activates the human D3 dopamine receptor. P35462. D3R DiscoveRx beta-arrestin cells, luminescence, 90 min. max activation, %. actives 0.58% (n = 410,000); in the data active means max activation above about 30%; further: 0% is about no effect
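Agonist mode: compounds and dopamine controls were applied to plated cells for 90 min at 37 degrees C after an overnight attachment at 1500 cells/well. Luminescent read-out followed 30 - 60 minutes at room temperature with DiscoveRx detection reagent.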
An asterisk follows results filed as active; ? = inconclusive; / = no result given; [ ] = dose if it differs, or a comment. Unless noted, the call rests on the fitted dose curve; in most records, active means well fitted curve in the direction sought with a large enough effect; inconclusive means small, poorly fitted or top-dose-only effect, or another doubt; inactive means no such curve, though single readings can be large; an effect the other way counts as inactive or inconclusive.

SMILES | DRD3 antagonist | Nrf2 activator | Glioma ERSR ind | DRD3 agonist
COc1ccc(/C=C/C(=O)NC(=S)N2CCN(c3ccccc3OC)CC2)cc1 | -50* | 0% | 4% | -16
O=C(Nc1nc(-c2ccccc2)cs1)c1ccco1 | 10 | 14µM* | 8% | -9
CCOc1ccc(CN2CCN(C(=O)c3ccccc3)CC2)cc1 | -80* | 0% | -1% | -15
CCCCn1c(CCC)nc([N+](=O)[O-])c1Sc1ccc(Cl)cn1 | -4 | 11µM* | -1% | -2
CC(C)=NNc1cnnc2ccc([N+](=O)[O-])cc12 | 5 | 3.5µM* | -1% | 4
C=CC[C@H](c1ccc(F)cc1)N(CC(C)C)S(=O)(=O)C=C | / | / | -5% | /
COc1cccc(-c2nc(S(=O)(=O)c3ccc(C)cc3)c(N3CCCCC3)o2)c1 | / | 1% | / | -2
O=C(Cc1cccs1)N/N=C/c1ccco1 | -5 | 3% | 0% | 2
CN(C)CC(C)(O)c1ccc2c(c1)CN(Cc1cccn1-c1cccnc1)CCO2 (configuration not stated) | / | / | 0% | /
CCC[C@@H]1CC2=CC(=O)CC[C@]2(C)[C@H]2CC[C@@]3(C)[C@@H](CC[C@@]34CCC(=O)O4)[C@H]12 | / | / | 2% | /
COc1cc([N+](=O)[O-])cc(/C=N/NC(=O)CSc2nnc(-c3ccccc3)n2C)c1O | -52* | -1% | -2% | -5
O=C(CN(c1ccccc1)S(=O)(=O)c1ccccc1)N1CCN(Cc2ccc3c(c2)OCO3)CC1 | -67* | 2% | -1% | -20
Cc1c(CN2CCCCC2C)c(=O)n(-c2ccccc2)n1C (configuration not stated) | -58* | -1% | -5% | -13
CCOc1c(Cl)cc(/C=C/C(=O)N(CC)CC(=O)Nc2ccc(NC(C)=O)cc2)cc1OC | -53* | 0% | -3% | -9
COc1cc([N+](=O)[O-])cc(/C=N/NC(=O)Cn2nccc2C)c1O | -53* | 0% | -8% | -12
COc1ccc(CN2CCOc3ccc(C(O)c4cccnc4)cc3C2)cc1O (configuration not stated) | / | / | -5% | /
O=C(c1cnc2sccn2c1=O)N1CCc2ccccc2C1 | -96* | 3% | 0% | -19
CSc1nnc(CCNC(=O)/C=C/c2cccc(F)c2)n1-c1ccc(F)cc1 | / | / | -4% | /
CNCCOc1ccc(Cl)c(Cl)c1 | -62* | 3% | -4% | 13
CCCCNC(=O)COC(=O)c1ccc(C)c(NC(=O)c2ccco2)c1 | -10 | 3% | -4% | -2
CC1CN(S(=O)(=O)c2cccc(C(=O)OCc3cc(=O)oc4cc(O)ccc34)c2)CC(C)O1 (configuration not stated) | -56* | 0% | -3% | -10
CCN(CC)S(=O)(=O)c1cc(-c2nnc(-c3ccc(Br)cc3)o2)ccc1Br | -65* | 1% | 1% | -10
C=CCN1CCN(C(=O)c2cc3c(s2)CCCC3)CC1 | -58* | 1% | 6% | -26
COc1ccc(CNc2nc(NCc3ccc(OC)cc3)c3[nH]cnc3n2)cc1 | 73 | 4% | -5% | 56*
COc1ccc(S(=O)(=O)N2CCN(c3nc(-c4cccs4)nc4ccccc34)CC2)cc1 | / | / | -3% | /
SMILES | DRD3 antagonist | Nrf2 activator | Glioma ERSR ind | DRD3 agonist
O=C(Cn1c(=O)n(-c2ccccc2Cl)c(=O)c2sc3ccccc3c21)NC1CCCCC1 | / | -1% | -4% | 0
COC(=O)Cc1ccc(NC(=S)N2CCN(c3cccc(O)c3)CC2)cc1 | 1 | 2% | -4% | 32*
Cc1cccc(C(=O)NC(=S)NNC(=O)c2cccs2)c1 | ? | 0%[9.22 µM] | 14% | -5
CC1CN(CC(=O)NCCc2ccncc2)Cc2ccccc2O1 (configuration not stated) | / | / | -4% | /
CCCCC1=CC2=C(c3ccco3)C(=O)C(C)(OC(=O)c3ccc(OC)cc3)C(=O)C2=CN1CCOC (configuration not stated) | -6 | 0% | -4% | -12
COc1cc(F)cc(C2=CC(=O)C[C@H](c3ccc(F)cc3)C2)c1 | -79* | 5% | -3% | -16
Cc1cccc(C)c1-n1nnnc1C(c1ccccc1OC(F)(F)F)N1CCN(C/C=C/c2ccccc2)CC1 (configuration not stated) | -95* | 1% | -5% | -8
CCOC(=O)c1c(NC(=O)C2CCCCC2)sc2c1CCN(C(C)C)C2 | -60* | 0% | -2% | -12
Cc1ccc(-c2cc(NC(=O)C(C)Oc3ccc(C)c(C)c3)on2)cc1 (configuration not stated) | / | 5% | -5% | -15
CC(=O)Nc1cccc(-c2ccnc3c2CC(C(=O)Nc2ccc4c(c2)OCO4)O3)c1 (configuration not stated) | -55* | 0%[9.22 µM] | -4% | -15
Cc1nc(Nc2ccccc2F)c2oc3ccccc3c2n1 | 5 | 3.2µM* | 0% | 15
CC(C)CC(NC(=O)CNC(=O)C(Cc1ccc(O)cc1)NC(=O)C(CO)NC(=O)C(Cc1c[nH]c2ccccc12)NC(=O)C(Cc1cnc[nH]1)NC(=O)C1CCC(=O)N1)C(=O)NC(CCCN=C(N)N)C(=O)N1CCCC1C(=O)NCC(N)=O (configuration not stated) | / | / | -4% | /
CCc1nc2cc(C(=O)N3CCC[C@H]3CO)cc(NC(=O)c3ccccc3OC)c2n1C | / | / | -2% | /
O=C(OCCN1CCCCC1)c1ccccc1Cl | -68* | 0% | 0% | 1
Cc1ccc(C(=O)O)cc1S(=O)(=O)N1CCOCC1 | -72* | 0% | -5% | 11
O=C(c1ccc(F)cc1)C1CCN(Cc2ccc(F)cc2)CC1 | -88* | 3% | -1% | -22
CCCCCO | 0 | -1% | -3% | 4
CS(=O)(=O)c1nc(-c2ccc(Br)cc2)cc(-c2ccccc2)c1C#N | -17 | 8% | -7% | 12
C=CCCCCCCCCCBr | / | / | -1% | /
COc1ccc(NC(=O)CN2CCN(c3ccccc3Cl)CC2)cc1 | -61* | 0% | -4% | -12
CC(C)Oc1ccc(-c2nc(-c3cccnc3)no2)cc1 | / | / | -7% | /
COc1ccc(Br)cc1/C=N/NC(=O)c1cc(OC)c(OC)c(OC)c1 | 32 | 2% | -2% | 2
Cc1ccccc1NC(=O)c1c(C)oc2ccc(O)c(CN3CCN(C)CC3)c12 | / | 0% | -3% | -15
O=S(=O)(N/N=C/c1cccc(OC2CSC2)c1)c1ccccc1 | -66* | 0% | 1% | -10
NC(=O)C1(N2CCCCC2)CCN(CC(=O)Nc2cc(Cl)ccc2Cl)CC1 | -88* | 0% | -4% | -62
Oc1cccc(-c2nc3c4c(ncn3n2)-c2ccccc2CC42CCCC2)c1 | 212 | -2% | -13% | 83*
COc1cccc(N2CCN(C(C)C(=O)NC34CC5CC(CC(C5)C3)C4)CC2)c1 (configuration not stated) | -53* | 0% | -4% | -22

High-throughput results (PubChem BioAssay)
